NSD2 HMT inh – blocks human histone methyltransferase NSD2; O96028; NSD2 peptide methylation, AlphaScreen, 120 min; inhibition, % at 12.5 µM; 0.54% of 310,000 active; AID 743445; in the data active = inhibition above about 50%
UBC9 SUMO inh – blocks human SUMOylation mediated by UBC9 | P63279 | HTRF SUMOylation assay, SAE1/SAE2 + UBC9, in vitro | inhibition, % at 35 µM | 0.36% of 290,000 active; in the data active = inhibition above about 50%, passing the limit was not always enough
Target sequence (P63279 whole entry, looked up): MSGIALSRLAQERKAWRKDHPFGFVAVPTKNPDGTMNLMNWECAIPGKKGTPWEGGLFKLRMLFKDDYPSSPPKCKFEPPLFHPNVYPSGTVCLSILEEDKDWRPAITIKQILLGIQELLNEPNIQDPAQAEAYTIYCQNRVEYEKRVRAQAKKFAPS
CASP6 VEID inh – blocks human caspase-6 cleavage activity | purified caspase-6, Z-VEID-R110 cleavage fluorescence | AID 686996 | inhibition, % at 12.5 µM | 0.53% of 350,000 active;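 active = mean inhibition across replicates at least about 35%, with every replicate also reaching that limit, limit read from the data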;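 note: 0% = median of neutral control wells and 100% = no fluorescence left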
Target sequence (P55212 24-179 limits assumed): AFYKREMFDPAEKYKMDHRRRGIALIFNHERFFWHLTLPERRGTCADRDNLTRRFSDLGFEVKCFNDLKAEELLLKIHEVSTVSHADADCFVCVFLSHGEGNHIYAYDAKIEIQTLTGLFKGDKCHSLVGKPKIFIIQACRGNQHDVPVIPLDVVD
Target sequence (P55212 194-293 limits assumed): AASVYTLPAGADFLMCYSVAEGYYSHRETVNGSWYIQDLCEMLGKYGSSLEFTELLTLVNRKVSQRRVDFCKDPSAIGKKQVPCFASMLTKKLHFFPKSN
SIRT5 block – inhibitors of human sirtuin-5 desuccinylase | Purified SirT5, succinyl-peptide AMC, trypsin-coupled fluorescence | Q9NXA8 | inhibition, % at 15 µM | AID 652115 | 1.1% of 330,000 active; in the data active = inhibition above about 15%
Alpha artifact – counter-screen for NSD2 inhibitors: AlphaScreen artifacts; shares compounds with NSD2 HMT inh; AlphaScreen artifact counterscreen, preloaded methylated H4 peptide; 9.4% of 1,500 active; AC35, µM (doses to about 10 µM), inactives show at the highest dose activity change, negative = signal loss; call rule not given here
* hit, by the source's call; nt = not tested or not shown. Only some compounds are listed: those with a hit (about 1.6% of all), similar ones and a draw of the others.

SMILES	NSD2 HMT inh	UBC9 SUMO inh	CASP6 VEID inh	SIRT5 block	Alpha artifact
Cc1ccc(N2CN=c3s/c(=C\c4ccccn4)c(=O)n3C2)cc1	59*	5	nt	nt	-8%
Cc1c(Br)c(=O)oc2c(Br)c(O)c(O)cc12	111*	6	47*	5	-15%
CN(C)CC(=O)Nc1ccc2c(c1)[C@@H]1C[C@@H](CC(=O)N(C)C)O[C@@H](CO)[C@@H]1O2	nt	nt	-2	-8	nt
O=c1c2ccccc2nc(COc2ccccc2)n1/N=C/c1ccc(O)c(O)c1	65*	-6	14	-3	-13%
CCNC(=O)Nc1ccc2c(c1)C(=O)N(C)[C@@H]1CC[C@H](CC(=O)Nc3ccccc3)O[C@@H]1CO2	nt	nt	0	3	nt
CCOCCCNC(=O)Cn1cc2c(n1)-c1c(oc(C(=O)N3CCCC3)c1C)CC2	97*	nt	8	7	-8%
O=C(NC(=S)Nc1ccccc1N1CCCC1)c1ccco1	74*	22	4	1	-4%
CCn1c(-c2cc3c(C(F)(F)F)nn(C)c3s2)n[nH]c1=S	52*	3	nt	nt	-6%
Nc1ccc2nn(-c3cc([N+](=O)[O-])ccc3O)nc2c1	79*	26	7	1	-1%
CC(C)C#Cc1ccc2c(c1)O[C@@H](CN(C)Cc1ccccc1)[C@@H](C)CN([C@H](C)CO)S2(=O)=O	nt	nt	-2	1	nt
CN(C)CCNc1nc(-c2ccco2)c2c(c1C#N)CC(C)(C)OC2	127*	20	nt	nt	-1%
O=C(NC[C@@H]1CC[C@H]2[C@H](CN2Cc2cccc(Cl)c2)O1)C1CC1	nt	nt	0	-1	nt
O=C(/C=C/c1ccco1)Oc1ccc(C(=S)N2CCOCC2)cc1	0	30	2	5	nt
Cc1cc(/C=C(/C#N)c2nc3ccccc3[nH]2)c(C)n1-c1cc(C(=O)O)cc(C(=O)O)c1	76*	31	nt	14	-6%
Clc1ccc(-c2nnc3sc(-c4ccc(Br)o4)nn23)cc1	0	14	nt	nt	nt
Cc1cc(=O)oc(C)c1C(=O)OCC(=O)c1ccccc1	54*	20	3	-5	-5%
Cc1ccc(-n2cccc2/C=C2/C(=N)N3C(=NC2=O)SN=C3S(C)(=O)=O)cc1	nt	32	nt	nt	nt
CCc1nnc(NC(=O)c2ccc(COc3ccccc3)o2)s1	96*	7	nt	nt	1%
COC(=O)c1ccc(/C=N/N2CCN(Cc3ccccc3)CC2)cc1	52*	-10	nt	nt	-6%
CN1CCN(C2=C(NS(=O)(=O)c3ccccc3)C(=O)c3ccccc3C2=O)CC1	48	29	nt	nt	nt
O=C(c1cc(-c2ccc(Cl)c(Cl)c2)on1)N1CCCCCC1	81*	-12	-2	0	-2%
CCOC(=O)C(Oc1ccc2c(-c3ccc(OC)cc3)cc(=O)oc2c1C)c1ccccc1 (stereo unspecified)	53*	-10	nt	nt	-3%
CCN(C[C@H]1[C@H](c2ccccc2)[C@H](CO)N1C(C)=O)C(=O)NC(C)C	nt	nt	0	1	nt
CCn1c(SCC(=O)N2CCCCC2)nc2c1c(=O)n(C)c(=O)n2C	69*	-1	1	3	-1%
CO[C@@H]1CN(C)C(=O)c2cc(C#N)ccc2OC[C@H]2O[C@H](CC[C@H]2OC)CCN(C)C(=O)[C@H]1C	nt	nt	0	-1	nt
SMILES	NSD2 HMT inh	UBC9 SUMO inh	CASP6 VEID inh	SIRT5 block	Alpha artifact
COc1ccc(Cc2nnc(NC(=O)C3CC(=O)N(c4ccc(OC)cc4)C3)s2)cc1 (stereo unspecified)	73*	18	6	1	-2%
CC(C)NC(=O)Nc1ccc2c(c1)C(=O)N([C@@H](C)CO)C[C@H](C)[C@@H](CN(C)S(=O)(=O)c1ccc(Cl)cc1)O2	nt	nt	1	0	nt
CCCNC(=O)C[C@@H]1CC[C@@H]2[C@@H](COc3ccc(NS(=O)(=O)CC)cc3C(=O)N2C)O1	nt	nt	-1	1	nt
CCCNC(=O)[C@@H]1[C@@H](CO)[C@@H]2Cn3c(ccc(-c4cccnc4)c3=O)[C@H]1N2C(=O)Nc1ccccc1	nt	nt	2	-34	nt
COc1ccc(C2=NNC(c3cccs3)=Nc3ccc(OC)cc32)cc1	51*	10	nt	nt	-14%
COc1ccc2c(c1)C(=O)C(=O)N2CCS(=O)(=O)c1ccccc1	10	11	5	-4	nt
COc1ccc(CCNc2nc3ccccc3n3cnnc23)cc1OC	-5	11	0	6	nt
CCN(CC)CCNS(=O)(=O)c1ccc2c3c(cccc13)C(=O)N2	55*	58*	-6	-17	1%
O=c1c2c(n3cnnc3n1-c1ccccc1)-c1ccccc1CC21CCCC1	102*	19	-2	-1	-8%
Cc1ccc(NC(=O)c2cc([N+](=O)[O-])ccc2NCc2cccnc2)cc1Cl	127*	0	nt	nt	-7%
O=C(C[C@@H]1CC[C@H]2[C@@H](COC[C@@H](O)CN2S(=O)(=O)c2ccccc2)O1)Nc1ccc(-c2ccccc2)cc1	nt	nt	2	0	nt
Cc1ccc(-c2sc(-c3ccccc3)nc2CC(=O)Nc2ccccc2F)cc1	-3	-3	2	3	nt
CCCN(CCC)CCCNC(=S)Nc1ccc2nc(N3CCN(C)CC3)cc(C)c2c1	35	7	-64	0	nt
C[C@@H](O)C#Cc1ccc2c(c1)O[C@@H](CN(C)Cc1ccc(-c3ccccc3)cc1)[C@@H](C)CN([C@@H](C)CO)S2(=O)=O	nt	nt	2	-1	nt
CCOC(=O)C1=CN(c2cccc(F)c2)C=C(C(=O)OCC)C1c1cc(OC)c(O)c([N+](=O)[O-])c1	57*	-15	nt	nt	-16%
COc1cccc(C(=O)Nc2ccc3c(c2)C(=O)N(C)C[C@@H](OC)[C@H](C)CN(CCc2ccccc2)[C@@H](C)CO3)c1	nt	nt	nt	11	nt
COc1cc(OC)c(C(=O)OC(C)C(=O)NCc2ccc3c(c2)OCO3)cc1OC (stereo unspecified)	76*	nt	2	0	-4%
Cc1ccc(C(=O)NC(=S)NNC(=O)c2ccccc2O)cc1	50*	-54	nt	0	-7%
Cc1c(C(=O)c2no[n+]([O-])c2C(=O)c2cnn(C)c2C)cnn1C	66*	18	nt	nt	-4%
CCOC(=O)c1sc2nc(C)nc(NC3CCC(O)CC3)c2c1C (stereo unspecified)	91*	12	3	-9	-5%
CCc1nnc(NC(=O)c2ccc3ccccc3n2)s1	78*	-51	-5	-2	-1%
CSCCC(NC(=O)c1ccccc1Cl)C(=O)NCC(c1ccc(F)cc1)N1CCOCC1 (stereo unspecified)	141*	nt	-1	-3	-3%
CCOC(=O)C(C(=O)OCC)c1cc(Br)c2noc3c2c1C(=O)c1ccccc1-3	97*	87*	nt	nt	-14%
CN1CCC/C1=C/C=C1\SC(=S)NC1=O	53*	-15	18	2	2%
CN1CCN(/N=C/c2nc(-c3ccccc3Cl)n3ccccc23)CC1	67*	-6	nt	nt	-5%
O=c1n(-c2ccccc2)c(=O)n2n1CC(COc1ccccc1)=C1[C@@H](c3ccccc3)OB(O)C[C@@H]12	nt	nt	1	9	nt
C[C@@H]1CN([C@@H](C)CO)C(=O)c2cc(-c3cccc(F)c3)cnc2O[C@@H]1CN(C)C(=O)Nc1cc(F)ccc1F	nt	nt	-1	0	nt
NS(=O)(=O)c1ccc(CNC(=O)CCCSc2ccccc2)cc1	82*	11	0	5	-7%
CO[C@@H]1CN(C)C(=O)c2ccc(NS(=O)(=O)c3ccccc3F)cc2OC[C@@H](C)N(S(C)(=O)=O)C[C@H]1C	nt	nt	-1	2	nt
C/C=C/c1cnc2c(c1)C(=O)N([C@H](C)CO)C[C@@H](C)[C@H](CN(C)C(=O)c1ccc3c(c1)OCO3)O2	nt	nt	-2	-2	nt

Screening data as filed in PubChem BioAssay.
